Data from PubChem BioAssay AID1159580 (chemical genetic matrix, 2015).
Screen size: about 5,500 compounds; about 2,000 (36%) were called active. Not shown: some 18% with an inconclusive outcome. Rule as the data show it: active = normalized growth mostly below about 0.91 (no sharp cut-off); inconclusive = no clear call, values can overlap the other calls; inactive = mostly above about 0.92. Some of the results follow.

Assay: chemical genetic growth profiling, strain panel (AID 1159580);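 also: tested at 20 µM; growth read once vehicle control cultures reached saturation at 30 °C; 1 = growth at the plate median or of vehicle wells; lower values mean less growth of the strain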
Details: S. cerevisiae deletion strains, growth OD

Measured: normalized growth

COCCCCC(=NOCCN)c1ccc(C(F)(F)F)cc1
inactive: locus YAL040C, strain CLN3, stronger effect = lower value 0.994 | locus YCL061C, strain MRC1 (second series), stronger effect = lower value 0.997 | locus YDR363W, strain ESC2, stronger effect = lower value 0.975 | locus YER002W, strain NOP16, stronger effect = lower value 1 | locus YJR075W, strain HOC1, stronger effect = lower value 0.992 | locus YNL153C, strain GIM3, stronger effect = lower value 1.02 | locus YNL175C, strain NOP13, stronger effect = lower value 1.01 | locus YNL197C, strain WHI3, stronger effect = lower value 1 | locus YNL224C, strain SQS1, stronger effect = lower value 1.02 | locus YNL322C, strain KRE1, stronger effect = lower value 0.988 | locus YOR083W, strain WHI5 (second series), stronger effect = lower value 0.993
